This is an account of results in PubChem BioAssay (Tox21).

Values without a mark were called inactive. Results filed as inconclusive are left out. Calls of active or inactive are those of the source. Unless noted, calls follow the shape of the dose curve; as a rule, active = well fitted curve in the direction sought with a large enough effect in the repeat runs; inconclusive = weak or mixed curves; inactive = no such curve, though single readings can be large; an effect the other way counts as inactive or inconclusive.

A short description of assay [1]: qHTS assay to identify small molecule antagonists of the estrogen related receptor (ERR) signaling pathway from Tox21 library - cell viability counter screen (AID 1224834). Also: nearly all actives have a fitted effect of over 30% in size. In a few lines: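 CellTiter-Fluor fluorescence, read after 30 min at 37 C, measures viability of ERR cells. Cells plated at 2,000/well and incubated 6 h before pin-tool compound addition, then exposed 17.5 hours at 37 C.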

Assay [2] addresses Luciferin 4-monooxygenase (Photinus pyralis) (UniProt P08659). As to the kind of experiment: qHTS assay to identify small molecule inhibitors of firefly luciferase (AID 1224835). Also: nearly all actives have a fitted effect of over 25% in size. An outline of the steps: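 Biochemical qHTS: compounds run as interplate titrations against purified firefly enzyme, with D-luciferin and ATP each at its KM concentration. Light output recorded by CCD imaging.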
On the technique in general: In qHTS, concentration-response curves come from the screen itself.

Assay [3] in a line: qHTS assay to identify small molecule agonists of the constitutive androstane receptor (CAR) signaling pathway - cell viability counter screen (AID 1224836). Also: nearly all actives have a fitted effect of over 45% in size. In a few lines: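 Multiplexed viability check: HepG2-CYP2B6-hCAR cells, 15-point compound dosing, 0.75 uM PK11195 final, 23 h at 37 C, CellTiter-Fluor fluorescence.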
The nature of assay [4]: qHTS assay to identify small molecule antagonists of the constitutive androstane receptor (CAR) signaling pathway - cell viability counter screen (AID 1224837). Also: nearly all actives have a fitted effect of over 45% in size. An outline of the steps: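 Cytotoxicity counter-screen: CellTiter-Fluor fluorescence after 23 h compound exposure (15-point qHTS) in double-stable HepG2-CYP2B6-hCAR cells, with 50 nM CITCO added.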
In assay [5] the target is Nuclear receptor subfamily 1 group I member 3 (Homo sapiens) (UniProt Q14994). As to the kind of experiment: qHTS assay to identify small molecule antagonists of the constitutive androstane receptor (CAR) signaling pathway (AID 1224838).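 Also: HepG2 cells stably expressing hCAR with CYP2B6 luciferase reporter stimulated by CITCO; nearly all actives have a fitted effect of over 40% in size.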 In a few lines: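 Antagonism measured as luciferase signal (ONE-Glo, 30 min, room temperature) in CAR-stimulated cells: HepG2-CYP2B6-hCAR double-stable line exposed 24 hr at 37 C to compound in a 15-point series plus 50 nM CITCO.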

The target is the same in assay [6]. In words: qHTS assay to identify small molecule agonists of the constitutive androstane receptor (CAR) signaling pathway (AID 1224839).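 Also: HepG2 cells stably carrying human CAR and a CYP2B6 luciferase reporter; nearly all actives have a fitted effect of over 15% in size.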 In a few lines: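 Using human hepatoma HepG2 cells engineered with hCAR and a CYP2B6-2.2kb reporter, 15-concentration compound series were incubated 24 h alongside PK11195 at 0.75 uM final, with luminescence quantified afterwards.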

Assay [7] can be described thus: qHTS assay to identify small molecule antagonists of the estrogen related receptor signaling pathway with the pleiotropic PPARgamma coactivator (PGC) from Tox21 10K library - cell viability counter screen (AID 1224840; active = well fitted cell-killing curve with a large enough effect in the repeat runs, not every such curve was filed as active; also: nearly all actives have a fitted effect of over 40% in size). In a few lines:
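Counter-screen for cytotoxicity: after 17.5 h compound exposure at 37 C, CellTiter-Fluor reagent added to PGC/ERR cells for 30 min and fluorescence read. Cells were seeded at 2,000 per well 6 h before dosing.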

Assay [8] is described as follows: qHTS assay to identify small molecule antagonists of the estrogen related receptor signaling pathway with the pleiotropic PPARgamma coactivator (PGC) from Tox21 10K library (AID 1224841; call rule not given here; also: actives are mostly falling curves and most rising ones were filed inactive; nearly all actives have a fitted effect of over 50% in size). An outline of the steps: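 Luminescence (One-Glo, 30 min at room temperature) after 18 h compound treatment at 37 C of PGC/ERR reporter cells plated at 2,000 cells/well and settled 6 h beforehand.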

The nature of assay [9]: qHTS assay to identify small molecule agonists of the hypoxia (HIF-1) signaling pathway - cell viability counter screen (AID 1224844; calls by dose curve; also: nearly all actives have a fitted effect of over 50% in size). In a few lines:
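Cytotoxicity measured by CellTiter-Glo ATP luminescence in the wells also read for beta-lactamase signal. Cells were HRE-bla ME-180 (2,000/well, 0.5% dialyzed FBS), exposed to compounds for 17 h at 37C.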

The nature of assay [10]: qHTS assay to identify small molecule agonists of H2AX (AID 1224845; active = well fitted activation curve with a large enough effect in the signal ratio in the repeat runs, not every such curve was filed as active; the % refers to the signal ratio). In a few lines: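 Wild-type CHO-K1 cells, plated overnight, exposed 3hr at 37C to 15 concentrations (0.76% DMSO final). Lysed, then HTRF anti-pH2AX (S139) cryptate and anti-H2AX-d2 antibodies, 24 hr room temperature; 665/620 nm emission read.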
The nature of assay [11]: qHTS assay to identify small molecule agonists of the hypoxia (HIF-1) signaling pathway (AID 1224846; active = well fitted activation curve with a large enough effect in the signal ratio in the repeat runs, not every such curve was filed as active; the % refers to the signal ratio). In a few lines:
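Compounds added to ME-180 cells carrying hypoxia-response-element beta-lactamase reporter (0.5% dialyzed FBS, 5 h preplating), 17 h at 37C; agonist activity detected by CCF4-AM B/G FRET read-out.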

Assay [12] can be described thus: qHTS assay to identify small molecule agonists of H2AX - cell viability counter screen (AID 1224847; calls by dose curve; also: nearly all actives have a fitted effect of over 30% in size; also: potency is read from the fitted curve at half-maximal effect). In a few lines:
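After overnight plating of 1000 CHO-K1 cells per well, a 15-concentration compound series was applied for 3 hr at 37C. Luminescence from CellTiter-Glo, read following 30 min at room temperature, reflected cell viability.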

Assay [13] can be described thus: qHTS assay to identify small molecule antagonists of the estrogen related receptor (ERR) signaling pathway from Tox21 library (AID 1224848). Also: nearly all actives have a fitted effect of over 50% in size. An outline of the steps:
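Compounds dissolved in DMSO are pin-transferred onto ERR reporter cells (2,000 per well) that have settled for 6 h at 37 C. Plates then incubate 18 h at 37 C before ONE-Glo luciferase reagent and a luminescence read 30 min later.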

The nature of assay [14]: qHTS assay to identify small molecule agonists of the estrogen related receptor (ERR) signaling pathway from Tox21 library (AID 1224849; calls by dose curve; also: nearly all actives have a fitted effect of over 15% in size). The conditions noted are these: ERR reporter cell line, ONE-Glo luciferase, 18 h; at 92.4 µM (top of the series) unless noted. An outline of the steps:
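Luminescent agonist read-out (One-Glo, 30-minute room-temperature incubation) following 18-hour compound treatment at 37 C of the ERR cell line, which had been plated 6 hours before dosing.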

Assay [15] can be described thus: qHTS RealTime-Glo MT Cell Viability Assay in HepG2 cells - 24 hour (AID 1224867). Also: nearly all actives have a fitted effect of over 50% in size. In a few lines:
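Luminescence read-out: viable HepG2 cells reduce a prosubstrate to a NanoLuc substrate, giving a signal proportional to live cell number. Reads taken at 0, 8, 16, 24, 32 and 40 h of compound exposure at 37 C.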

A short description of assay [16]: qHTS RealTime-Glo MT Cell Viability Assay in HEK293 cells - 32 hour (AID 1224868). In a few lines: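 Nonlytic real-time viability readout: viable cells convert prosubstrate to NanoLuc substrate, giving luminescence proportional to live cell number. HEK293, 600 cells/well, compound added after 5 h, continuous culture at 37 C.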
Assay [17] in a line: A CellTox Green Cytotoxicity Assay to monitor cytotoxicity in HEK293 cells - 0 hour (AID 1224869). Also: nearly all actives have a fitted effect of over 50% in size. An outline of the steps:
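Fluorescence from a DNA-binding dye excluded by viable cells was measured repeatedly in the same HEK293 wells (600 cells/well) during continuous compound exposure at 37 C. Each assay gives one read point: 0, 8, 16, 24, 32 or 40 h.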

The target in assay [18] is Thyrotropin receptor (Homo sapiens) (UniProt P16473). As to the kind of experiment: qHTS assay to identify small molecule agonists of the thyroid stimulating hormone receptor (TSHR) signaling pathway (AID 1224843; calls by dose curve; also: nearly all actives have a fitted effect of over 45% in size). In a few lines: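 HEK293/TSHR, 800 cells/well; cpd 30 min RT; add cAMP-d2 + anti-cAMP-cryptate, 1 h RT; fluorescence read on plate reader. 15-pt titration, n=3.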

Assay [19] is described as follows: qHTS assay to identify small molecule agonists of the estrogen related receptor signaling pathway with the pleiotropic PPARgamma coactivator (PGC) from Tox21 10K library (AID 1224842). Also: nearly all actives have a fitted effect of over 15% in size. In a few lines:
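PGC/ERR reporter cell line, 2,000 cells per well, incubated 6 h at 37 C before 23 nL compound in DMSO was added. After 18 h at 37 C, One-Glo luminescence read following 30 min at room temperature.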
% is scaled to controls: 0 for no effect and ±100 for the full control effect.

Sequence of Nuclear receptor subfamily 1 group I member 3 (Homo sapiens) (Q14994 whole entry, looked up): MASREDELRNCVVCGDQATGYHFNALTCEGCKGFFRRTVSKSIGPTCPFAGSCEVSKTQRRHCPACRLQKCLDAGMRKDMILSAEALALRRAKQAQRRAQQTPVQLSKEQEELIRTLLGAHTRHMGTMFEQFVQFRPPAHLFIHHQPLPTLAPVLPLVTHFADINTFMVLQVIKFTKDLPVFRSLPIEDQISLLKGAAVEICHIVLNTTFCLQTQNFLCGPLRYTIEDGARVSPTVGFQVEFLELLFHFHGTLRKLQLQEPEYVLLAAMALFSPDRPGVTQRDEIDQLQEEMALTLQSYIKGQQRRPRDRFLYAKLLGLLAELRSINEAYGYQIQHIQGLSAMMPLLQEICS
Sequence of Luciferin 4-monooxygenase (Photinus pyralis) (P08659 whole entry, looked up): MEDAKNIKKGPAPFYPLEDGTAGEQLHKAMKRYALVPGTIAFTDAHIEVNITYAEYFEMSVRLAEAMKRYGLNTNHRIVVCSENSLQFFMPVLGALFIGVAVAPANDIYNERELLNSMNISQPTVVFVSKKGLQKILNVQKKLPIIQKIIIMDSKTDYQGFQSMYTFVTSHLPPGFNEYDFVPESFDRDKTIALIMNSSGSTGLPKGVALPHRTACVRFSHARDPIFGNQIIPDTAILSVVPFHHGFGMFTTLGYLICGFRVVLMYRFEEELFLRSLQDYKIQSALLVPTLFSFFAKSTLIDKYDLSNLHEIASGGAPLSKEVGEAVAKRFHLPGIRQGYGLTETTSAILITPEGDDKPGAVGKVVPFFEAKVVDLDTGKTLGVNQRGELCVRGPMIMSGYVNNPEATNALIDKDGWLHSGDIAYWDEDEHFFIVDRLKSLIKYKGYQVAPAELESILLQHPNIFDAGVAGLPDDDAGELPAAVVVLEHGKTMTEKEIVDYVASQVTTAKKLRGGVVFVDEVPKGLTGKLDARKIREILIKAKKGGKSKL
Sequence of Thyrotropin receptor (Homo sapiens) (P16473 whole entry, looked up): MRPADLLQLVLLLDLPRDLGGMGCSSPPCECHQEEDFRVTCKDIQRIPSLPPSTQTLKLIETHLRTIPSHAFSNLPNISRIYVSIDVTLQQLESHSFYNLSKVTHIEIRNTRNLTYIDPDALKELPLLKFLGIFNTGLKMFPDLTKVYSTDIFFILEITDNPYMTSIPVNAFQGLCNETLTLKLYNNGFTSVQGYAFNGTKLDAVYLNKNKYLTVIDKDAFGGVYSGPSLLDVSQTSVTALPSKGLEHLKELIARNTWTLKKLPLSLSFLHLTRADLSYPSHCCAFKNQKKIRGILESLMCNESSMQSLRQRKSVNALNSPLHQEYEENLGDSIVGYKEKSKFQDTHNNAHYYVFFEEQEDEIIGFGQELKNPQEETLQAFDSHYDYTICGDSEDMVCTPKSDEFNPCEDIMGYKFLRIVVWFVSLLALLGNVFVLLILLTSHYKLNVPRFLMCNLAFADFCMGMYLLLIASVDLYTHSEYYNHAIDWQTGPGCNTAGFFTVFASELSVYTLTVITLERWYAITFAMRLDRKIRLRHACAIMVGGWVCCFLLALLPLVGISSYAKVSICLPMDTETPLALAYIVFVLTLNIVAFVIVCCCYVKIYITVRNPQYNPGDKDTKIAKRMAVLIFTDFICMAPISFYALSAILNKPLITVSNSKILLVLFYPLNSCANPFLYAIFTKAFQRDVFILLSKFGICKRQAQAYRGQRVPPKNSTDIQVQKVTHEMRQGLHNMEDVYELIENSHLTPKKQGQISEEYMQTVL

As for `NCC1CCCC(CN)C1` (stereo unspecified), the Potency result in [1], in [2], in assay [3], in [4], in assay [5] and in assay [6] was “inactive” throughout. Moreover, the Potency result in assay [7], in assay [8], in assay [9], in [10], in assay [12] and in [13] was “inactive” each time. Also, the Potency entry in assay [15], in assay [16] and in [17] was “inactive” in each case. Moreover, the compound was called inactive in [11]. Moreover, in assay [14], the activity change, positive = activation is -0.124%.

For `NC(=O)Nc1ccc(Cl)c(Cl)c1`, the Potency entry in [1], in assay [2], in [3], in [4], in assay [5] and in assay [6] was “inactive” throughout. For the same compound, the Potency entry in assay [7], in assay [8], in [9], in assay [10], in [12] and in assay [13] was “inactive” throughout. Also, the Potency result in [15] and in [17] was “inactive” throughout. Moreover, the compound was called inactive in assay [11]. Moreover, the activity change, positive = activation in assay [14] is 4.97%.

Consider `Cc1cc(O)c(C(C)C)cc1Cl`, for which the Potency entry in assay [1], in [2], in assay [3], in [4], in assay [5] and in [6] was “inactive” each time. For the same compound, the Potency entry in [7], in assay [18], in assay [9], in assay [10], in [15] and in assay [16] was “inactive” throughout. Moreover, the compound was called inactive in assay [11]. Also, the Potency in assay [12] is 89.8 µM (active).

Consider `O=C(O)c1cccc(O)c1`, for which the Potency entry in [1], in [2], in assay [3], in [4], in assay [5] and in assay [6] was “inactive” throughout. Moreover, the Potency result in assay [7], in assay [18], in assay [9], in assay [10], in assay [12] and in assay [15] was “inactive” in each case. The Potency entry in assay [16] and in assay [17] was “inactive” each time. In [11], the compound was classed as inactive.

Take `O=C(NCCCN1CCOCC1)c1ccc(Cl)cc1`: the Potency result in assay [1], in assay [2], in assay [3], in assay [4], in assay [6] and in assay [7] was “inactive” in each case. Moreover, the Potency entry in assay [8], in [18], in [9], in assay [10], in assay [12] and in [13] was “inactive” in each case. Also, the Potency result in assay [15], in assay [16] and in assay [17] was “inactive” in each case. Besides, the activity change, positive = activation in [14] is 11.6% [at 42.5 µM].

For `OC(CCCN1CCCCC1)(c1ccccc1)c1ccccc1`, the Potency result in assay [1], in assay [2], in assay [3], in assay [4], in assay [6] and in [7] was “inactive” throughout. Further, the Potency result in [8], in assay [19], in [18], in [9], in assay [10] and in [13] was “inactive” in each case. The Potency entry in assay [15], in assay [16] and in [17] was “inactive” in each case.

On to `CCCCC/C(=C\c1ccccc1)CO`, for which the Potency result in [1], in assay [2], in assay [3], in [4], in assay [5] and in assay [7] was “inactive” throughout. Also, the Potency entry in [18], in [10], in assay [15], in [16] and in assay [17] was “inactive” throughout. In assay [11], the outcome was inactive.

With `CC1(C)C(=O)N(Br)C(=O)N1Cl`, the Potency entry in assay [1], in assay [2], in assay [3], in [4], in assay [6] and in [7] was “inactive” throughout. Further, the Potency result in [8], in assay [19], in assay [18], in [9], in [10] and in assay [13] was “inactive” each time. Also, the Potency result in [15], in [16] and in [17] was “inactive” in each case. Besides, the outcome in assay [11] was inactive.
